The source of these data is PubChem BioAssay (NCATS).

Several values for one entry are separate records, joined by “and”; a condition that tells them apart may be missing. Identical values can stand only once. Inconclusive results are not listed. Activity calls are given as the source filed them. Calls follow the shape of the dose curve; as a rule, active = well fitted curve in the direction sought with a large enough effect; inconclusive = small, poorly fitted or top-dose-only effect, or another doubt; inactive = no such curve, though single readings can be large; an effect the other way counts as inactive or inconclusive.
Potency is read from the fitted curve at half-maximal effect.

The first assay can be described thus: qHTS of pediatric cancer cell lines to identify multiple opportunities for drug repurposing: Primary screen for U-2 OS cells (AID 1347096). Also: nearly all actives have a fitted effect of over 50% in size.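 As to activity change, negative = cytotoxic: plate controls were DMSO wells for no effect and bortezomib positive control wells for full effect.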 Particulars: U-2 OS viability, CellTiter-Glo luminescence, 48 h; series mostly up to 46 µM; activity change, negative = cytotoxic: at the top concentration. In outline:
(§1)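 Cells (500-1,000/well) rested 5 h, then received compounds for 48 h; metabolically active cells were measured by CellTiter-Glo luminescence. Final concentrations spanned up to 46 µM (MIPE, 11-point) or 0.59 nM-46 µM (NPC, 8-point) in primary screens, 11-point in follow-ups.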
A general note: In qHTS, concentration-response curves come from the screen itself.
Turning to `NN=C(N)N`, the “activity change, negative = cytotoxic” value was 3.69% (inactive).

With `CN1CCN(C(=O)O[C@H]2c3nccnc3C(=O)N2c2ccc(Cl)cn2)CC1`, the Potency result was “inactive”.

As to `CC1NCCOC1c1ccccc1` (stereo not given), the “activity change, negative = cytotoxic” value is 3.6% (inactive).

As for `CC(C)=CC1C(C(=O)OCc2cccc(Oc3ccccc3)c2)C1(C)C` (stereo not given), the “activity change, negative = cytotoxic” value was 3.43% (inactive).

`NCCc1cc(O)c(O)cc1O`: the “activity change, negative = cytotoxic” value was 6.02% (inactive).

Turning to `CCN(CC)C(=O)N[C@@H]1C=C2c3cccc4[nH]cc(c34)C[C@@H]2N(C)C1`, the “activity change, negative = cytotoxic” value is 6.52% (inactive).

As to `CCCC(C)(COC(N)=O)COC(=O)NC(C)C` (stereo not given), the Potency entry was “inactive”.

Consider `O=[N+]([O-])c1cc([As](=O)(O)O)ccc1O`, for which the “activity change, negative = cytotoxic” value was 11.4% (inactive).

Consider `COc1ccc(C(=O)c2c(C)n(CCN3CCOCC3)c3ccccc23)cc1`, for which the Potency result is “inactive”.

Regarding `CCC(C(N)=O)N1CCCC1=O` (stereo not given), the “activity change, negative = cytotoxic” value was 8.99% (inactive).

For `C=C1CC[C@@]2(O)[C@H]3Cc4ccc(O)c5c4[C@@]2(CCN3CC2CC2)[C@H]1O5`, the “activity change, negative = cytotoxic” value was 4.87% (inactive).

`Nc1ccncc1`: the “activity change, negative = cytotoxic” value was 7.32% (inactive).

`CC(C)NCC(O)c1ccccc1Cl` (stereo not given): the “activity change, negative = cytotoxic” value is 12.6% (inactive).

As to `CCCN1CCC[C@@H]2Cc3nc(N)ncc3C[C@H]21`, the “activity change, negative = cytotoxic” value was 9.17% (inactive).

With `N[C@@H](Cc1ccc(N(CCCl)CCCl)cc1)C(=O)O`, the Potency entry is “inactive”.

For the molecule `CCCN1CCC[C@@H]2Cc3[nH]ncc3C[C@H]21`, the “activity change, negative = cytotoxic” value was 1.06% (inactive).

On to `CC(=O)[C@H]1CC[C@H]2[C@@H]3CC[C@H]4C[C@](C)(O)CC[C@]4(C)[C@H]3CC[C@]12C`, for which the “activity change, negative = cytotoxic” value was 9.38% (inactive).

For `Oc1cc(Cl)ccc1Oc1ccc(Cl)cc1Cl`, the “activity change, negative = cytotoxic” value is -21.5% (inactive).

In the case of `N[C@@H](Cc1ccc(Oc2cc(I)c(O)c(I)c2)c(I)c1)C(=O)O`, the “activity change, negative = cytotoxic” value is -2.83% (inactive).

For the molecule `Clc1cccc(N2CCNCC2)c1`, the “activity change, negative = cytotoxic” value was -1.87% (inactive).

Take `C#CCN(C)[C@H](C)Cc1ccccc1`: the Potency entry is “inactive”.

`CC(C)(C)NCC(O)c1cc(Cl)c(N)c(Cl)c1` (stereo not given): the “activity change, negative = cytotoxic” value is 8.64% (inactive).

For `CC[C@@H](CO)NC(=O)[C@@H]1C=C2c3cccc4[nH]cc(c34)C[C@H]2N(C)C1`, the “activity change, negative = cytotoxic” value was -7.97% (inactive).

On to `NP(N)(=O)NC(=O)c1ccc(F)cc1`, for which the “activity change, negative = cytotoxic” value is 11.9% (inactive).

`CCN(CC)CCOC(=O)C(O)(c1ccccc1)c1ccccc1`: the “activity change, negative = cytotoxic” value was 0.112% (inactive).

Take `Cc1cccc(C)c1NC(=O)CN1CCCC1=O`: the Potency entry is “inactive”.

`CN1C(=S)CN=C(c2ccccc2)c2cc(Cl)ccc21`: the “activity change, negative = cytotoxic” value is -6.04% (inactive).

For `N[C@@H]1C[C@H]1c1ccccc1`, the “activity change, negative = cytotoxic” value was 6.52% (inactive).

On to `CC[N+](CC)(CC)CC`, for which the “activity change, negative = cytotoxic” value was 16.2% (inactive).

As for `Fc1ccc(C(OCCN2CCN(CCCc3ccccc3)CC2)c2ccc(F)cc2)cc1`, the Potency was 23.5 µM (active).

Take `CCCC1CCCCN1` (stereo not given): the “activity change, negative = cytotoxic” value was 13.8% (inactive).

Take `C#CCOC(C(=O)OCCN(C)C)(c1ccccc1)c1ccccc1`: the “activity change, negative = cytotoxic” value is 5.64% (inactive).

As to `CN(C)CCc1ccc(O)cc1`, the Potency entry is “inactive”.

In the case of `CCN(C(C)=O)c1cccc(-c2ccnc3c(C#N)cnn23)c1`, the “activity change, negative = cytotoxic” value is 0.154% (inactive).

As to `CC(=O)Nc1cc([As](=O)(O)O)ccc1O`, the “activity change, negative = cytotoxic” value is 8.18% (inactive).

On to `NCC1(CC(=O)O)CCCCC1`, for which the Potency entry is “inactive”.

The nature of the next assay: qHTS of pediatric cancer cell lines to identify multiple opportunities for drug repurposing: Primary screen for Saos-2 cells (AID 1347097). Also: nearly all actives have a fitted effect of over 40% in size. As to activity change, negative = cytotoxic: % is scaled to controls: 0 for no effect and ±100 for the full control effect. Particulars: Saos-2 viability, CellTiter-Glo ATP luminescence, 48 h; series mostly up to 46 µM; activity change, negative = cytotoxic: at the top concentration. In outline: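 Cells plated at 500-1,000/well in growth medium, compounds added after 5 h. MIPE tested at 11 points (from 0.78 nM), NPC at 8 points (from 0.59 nM). CellTiter-Glo luminescence after 48 h; concentration-response curves from primary screen.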
Turning to `NN=C(N)N`, the “activity change, negative = cytotoxic” value was 35.2% (inactive).

Take `CC(C)=CC1C(C(=O)OCc2cccc(Oc3ccccc3)c2)C1(C)C` (stereo not given): the “activity change, negative = cytotoxic” value is 25.4% (inactive).

For the molecule `NCCc1cc(O)c(O)cc1O`, the “activity change, negative = cytotoxic” value was -6.57% (inactive).

On to `CCCC(C)(COC(N)=O)COC(=O)NC(C)C` (stereo not given), for which the Potency entry was “inactive”.

Take `COc1ccc(C(=O)c2c(C)n(CCN3CCOCC3)c3ccccc23)cc1`: the “activity change, negative = cytotoxic” value is 12% (inactive).

In the case of `Nc1ccncc1`, the “activity change, negative = cytotoxic” value was 22% (inactive).

As to `CC(C)NCC(O)c1ccccc1Cl` (stereo not given), the “activity change, negative = cytotoxic” value is -3.55% (inactive).

For the molecule `N[C@@H](Cc1ccc(N(CCCl)CCCl)cc1)C(=O)O`, the Potency is 26.6 µM (active) and 16.6 µM (active).

For `CC(=O)[C@H]1CC[C@H]2[C@@H]3CC[C@H]4C[C@](C)(O)CC[C@]4(C)[C@H]3CC[C@]12C`, the “activity change, negative = cytotoxic” value is 7.79% (inactive).

Take `Oc1cc(Cl)ccc1Oc1ccc(Cl)cc1Cl`: the Potency was 24.8 µM (active) and 26.6 µM (active).

`Clc1cccc(N2CCNCC2)c1`: the “activity change, negative = cytotoxic” value is -25.6% (inactive).

Consider `C#CCN(C)[C@H](C)Cc1ccccc1`, for which the “activity change, negative = cytotoxic” value was -3.98% (inactive).

`CC(C)(C)NCC(O)c1cc(Cl)c(N)c(Cl)c1` (stereo not given): the “activity change, negative = cytotoxic” value is 15.2% (inactive).

As for `CC[C@@H](CO)NC(=O)[C@@H]1C=C2c3cccc4[nH]cc(c34)C[C@H]2N(C)C1`, the “activity change, negative = cytotoxic” value was 1.56% (inactive).

`Cc1cccc(C)c1NC(=O)CN1CCCC1=O`: the “activity change, negative = cytotoxic” value was -2.79% (inactive).

For `CN1C(=S)CN=C(c2ccccc2)c2cc(Cl)ccc21`, the “activity change, negative = cytotoxic” value was -0.104% (inactive).

On to `CC[N+](CC)(CC)CC`, for which the “activity change, negative = cytotoxic” value is -6.54% (inactive).

On to `Fc1ccc(C(OCCN2CCN(CCCc3ccccc3)CC2)c2ccc(F)cc2)cc1`, for which the Potency was 14.8 µM (active) and 15 µM (active).

Consider `CCCC1CCCCN1` (stereo not given), for which the “activity change, negative = cytotoxic” value is 2.84% (inactive).

Take `C#CCOC(C(=O)OCCN(C)C)(c1ccccc1)c1ccccc1`: the “activity change, negative = cytotoxic” value was 12.1% (inactive).

On to `CN(C)CCc1ccc(O)cc1`, for which the Potency result is “inactive”.

On to `CCN(C(C)=O)c1cccc(-c2ccnc3c(C#N)cnn23)c1`, for which the “activity change, negative = cytotoxic” value is 5.48% (inactive).

Take `CC(=O)Nc1cc([As](=O)(O)O)ccc1O`: the “activity change, negative = cytotoxic” value is -8.6% (inactive).

Turning to `NCC1(CC(=O)O)CCCCC1`, the Potency result was “inactive”.

The nature of a further assay: qHTS of pediatric cancer cell lines to identify multiple opportunities for drug repurposing: Primary screen for SK-N-SH cells (AID 1347098). Also: nearly all actives have a fitted effect of over 65% in size.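 As to activity change, negative = cytotoxic: DMSO served as neutral control and bortezomib at 2.3 µM as positive control; % is scaled to controls: 0 for no effect and ±100 for the full control effect.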 Particulars: SK-N-SH viability, CellTiter-Glo luminescence, 48 h; series mostly up to 57 µM; activity change, negative = cytotoxic: at the top concentration. In short, it runs like this: as §1
`CN1CCN(C(=O)O[C@H]2c3nccnc3C(=O)N2c2ccc(Cl)cn2)CC1`: the Potency entry is “inactive”.

Take `CC1NCCOC1c1ccccc1` (stereo not given): the “activity change, negative = cytotoxic” value was -1.43% (inactive).

In the case of `CC(C)=CC1C(C(=O)OCc2cccc(Oc3ccccc3)c2)C1(C)C` (stereo not given), the “activity change, negative = cytotoxic” value is -18.8% (inactive).

Consider `CCN(CC)C(=O)N[C@@H]1C=C2c3cccc4[nH]cc(c34)C[C@@H]2N(C)C1`, for which the “activity change, negative = cytotoxic” value was 8.26% (inactive).

Take `O=[N+]([O-])c1cc([As](=O)(O)O)ccc1O`: the “activity change, negative = cytotoxic” value was -4.96% (inactive).

In the case of `COc1ccc(C(=O)c2c(C)n(CCN3CCOCC3)c3ccccc23)cc1`, the “activity change, negative = cytotoxic” value is 14.4% (inactive).

In the case of `CCC(C(N)=O)N1CCCC1=O` (stereo not given), the “activity change, negative = cytotoxic” value is 3.89% (inactive).

Turning to `C=C1CC[C@@]2(O)[C@H]3Cc4ccc(O)c5c4[C@@]2(CCN3CC2CC2)[C@H]1O5`, the “activity change, negative = cytotoxic” value was 6.07% (inactive).

As to `Nc1ccncc1`, the “activity change, negative = cytotoxic” value is -29.2% (inactive).

Take `CC(C)NCC(O)c1ccccc1Cl` (stereo not given): the “activity change, negative = cytotoxic” value is -15.5% (inactive).

`CCCN1CCC[C@@H]2Cc3nc(N)ncc3C[C@H]21`: the “activity change, negative = cytotoxic” value is -12.2% (inactive).

Consider `CCCN1CCC[C@@H]2Cc3[nH]ncc3C[C@H]21`, for which the “activity change, negative = cytotoxic” value is -4.18% (inactive).

For the molecule `Oc1cc(Cl)ccc1Oc1ccc(Cl)cc1Cl`, the Potency was 11.4 µM (active) and 27.3 µM (active).

As to `N[C@@H](Cc1ccc(Oc2cc(I)c(O)c(I)c2)c(I)c1)C(=O)O`, the “activity change, negative = cytotoxic” value is 7.17% (inactive).

For the molecule `CC[C@@H](CO)NC(=O)[C@@H]1C=C2c3cccc4[nH]cc(c34)C[C@H]2N(C)C1`, the “activity change, negative = cytotoxic” value was -8.04% (inactive).

On to `NP(N)(=O)NC(=O)c1ccc(F)cc1`, for which the “activity change, negative = cytotoxic” value was -5.66% (inactive).

`CCN(CC)CCOC(=O)C(O)(c1ccccc1)c1ccccc1`: the “activity change, negative = cytotoxic” value was 0.832% (inactive).

For `Cc1cccc(C)c1NC(=O)CN1CCCC1=O`, the Potency entry is “inactive”.

For `CN1C(=S)CN=C(c2ccccc2)c2cc(Cl)ccc21`, the “activity change, negative = cytotoxic” value was -17.4% (inactive).

With `N[C@@H]1C[C@H]1c1ccccc1`, the “activity change, negative = cytotoxic” value is -8.46% (inactive).

For `CC[N+](CC)(CC)CC`, the “activity change, negative = cytotoxic” value was -13% (inactive).

Turning to `Fc1ccc(C(OCCN2CCN(CCCc3ccccc3)CC2)c2ccc(F)cc2)cc1`, the Potency is 9.7 µM (active).

For `CCCC1CCCCN1` (stereo not given), the “activity change, negative = cytotoxic” value is 4.46% (inactive).

For the molecule `CN(C)CCc1ccc(O)cc1`, the Potency entry was “inactive”.

In the case of `CC(=O)Nc1cc([As](=O)(O)O)ccc1O`, the “activity change, negative = cytotoxic” value is -10.2% (inactive).
